Screens from PubChem.
HT1080 IDH1KD tx: qHTS for induction of synthetic lethality in tumor cells producing 2HG: qHTS for the HT-1080-IDH1KD cell line; HT-1080 IDH1 knockdown viability, ATP luminescence, 48 h; AID 686971, 2013; 360,000 tested, 2% active; Potency, µM (series often up to 46.1 µM), without a hit: top-dose activity, negative = toxicity, usual class: cytotoxic;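 also: potency is read from the fitted curve at half-maximal effect; 0% = DMSO wells and -100% = cell-free medium wells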
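% activity derives from luminescence (CellTiter-Glo), normalised to DMSO and no-cell wells. HT-1080-IDH1KD cells, 750/well, had 48 h compound exposure at 37 °C.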
TDP1 cell noCPT: qHTS for Inhibitors of human tyrosyl-DNA phosphodiesterase 1 (TDP1): qHTS in cells in absence of CPT; DT40 Tdp1-/- hTDP1 cells, no CPT, ATP luminescence, 48 h; Potency, µM (doses to about 46.2 µM), without a hit: top-dose activity change, negative = growth inhibition, hits mostly inhibitors; 420,000 tested, 15% active; AID 686978, 2013; also: potency is read from the fitted curve at half-maximal effect; nearly all actives have a fitted effect of over 55% in size
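DT40 Tdp1-/-;hTDP1 cells, no CPT (DMSO vehicle only), 400 cells/well; compounds pin-transferred; ≥48 hr, 37 °C; CellTiter-Glo 30 min RT dark, luminescence read.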
TDP1 cell CPT: qHTS for Inhibitors of human tyrosyl-DNA phosphodiesterase 1 (TDP1): qHTS in cells in presence of CPT; chicken DT40 Tdp1-/-;hTDP1 cells + 20 nM CPT, ATP luminescence, 48 h; Potency, µM (titrated, usually from 46.2 µM), without a hit: at the highest dose activity change, negative = growth inhibition, actives largely listed as inhibitors; 420,000 tested, 12% active; also: potency is read from the fitted curve at half-maximal effect; nearly all actives have a fitted effect of over 55% in size
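Cell growth measured by CellTiter-Glo luminescence after a minimum 48 h, 37 C compound exposure with 20 nM CPT in Tdp1-knockout DT40 cells stably expressing hTDP1, seeded 400/well; qHTS titration format.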
IL1B secr inh: qHTS for Inhibitors of Inflammasome Signaling: IL-1-beta AlphaLISA Primary Screen. activity change, % at 57.5 µM. AID 743279, 2014. 360,000 tested, 4.7% active. THP-1 LPS/ATP IL-1B secretion, AlphaLISA, 16 h; stronger effect = lower value; in the data active = activity change below about -50%; inconclusive = mostly about -30% to -49%
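THP-1 cells pretreated 1 hr with compounds (up to 57.5 uM final), then stimulated with LPS (250 ng/mL final) plus ATP (1.25 mM final); secreted IL-1B measured by AlphaLISA after 16 hr, decreased signal indicating inhibition.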
HT1080-NT tox: qHTS for induction of synthetic lethality in tumor cells producing 2HG: qHTS for the HT-1080-NT fibrosarcoma cell line | HT-1080-NT fibrosarcoma viability, CellTiter-Glo ATP luminescence, 48 h | Potency, µM (top dose mostly 46.1 µM), inactives show top-dose activity, negative = less viability, most hits filed as cytotoxic | 360,000 tested, 1.6% active | AID 686970, 2013;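 also: NT is the 2HG producing partner of a matched IDH1 knockdown line; potency is read from the fitted curve at half-maximal effect; 0% = DMSO-treated cells and -100% = media-only wells without cells; nearly all actives have a fitted effect of over 55% in size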
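Viability by CellTiter-Glo luminescence after 48 h compound exposure at 37C of HT-1080-NT cells (750/well, RPMI, 5% FBS). % activity scaled between DMSO wells and medium-only wells, then curve-fitted and categorized by curve class.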
* marks the source's active call; other numbers are inactive results; u = inconclusive; x = not tested or not shown; [ ] = another dose, or the depositor's remark. A selection: hits, their analogues and other compounds. The true share with any hit is near 19%. Unless noted, calls follow the shape of the dose curve; as a rule, active = well fitted curve in the direction sought with a large enough effect; inconclusive = small, poorly fitted or top-dose-only effect, or another doubt; inactive = no such curve, though single readings can be large; an effect the other way counts as inactive or inconclusive. Unless noted, % is scaled to controls: 0 for no effect and ±100 for the full control effect.

SMILES	HT1080 IDH1KD tx	TDP1 cell noCPT	TDP1 cell CPT	IL1B secr inh	HT1080-NT tox
Clc1ccc2nc(N3CCN(c4ccccc4)CC3)sc2c1	11%	-19%	-20%	8	24%
NC(=O)Cn1c(=O)n(CCC(=O)NCCSCc2ccccc2)c(=O)c2ccccc21	-1%	-2%	4%	19	-3%
CCOC(=O)c1cc(S(=O)(=O)Nc2cc(C)c(Cl)cc2OC)[nH]n1	x	-20%	-29%	x	x
CC(=O)Nc1ccc(NC2=C/C(=N/S(=O)(=O)c3cccs3)c3ccccc3C2=O)cc1	9.2µM*	10µM*	13µM*	-95*	16µM*
Cc1nn(C)c2c1c(C(F)(F)F)cc(=O)n2C(C)C(=O)NCCc1ccc(Cl)cc1 (centres undefined)	x	u	15µM*	x	x
Nc1cc(N)cc(C(=O)c2ccccc2)c1	3%	2%	-13%	0	-15%
COc1ccc(-c2nc3scc(CCNS(=O)(=O)c4ccc(F)cc4F)n3n2)cc1OC	x	18µM*	u	x	x
CC1(Cc2cc(Cl)ccc2C(F)(F)F)C(=O)Nc2ccc(-c3ccc(F)c(Cl)c3)cc21 (centres undefined)	-9%	u	u	-28	u
CCCn1c(SC(C(=O)Nc2cc(C)ccc2OC)c2ccccc2)nc2ccccc2c1=O (centres undefined)	11%	15µM*	18µM*	9	8%
COc1ccc(C(=O)OCC(=O)N(Cc2ccccc2)Cc2ccccc2)c(O)c1	2%	18µM*	u	17	2%
O=C(NCc1ccc(F)cc1)c1ccc2c(c1)nc1n2CCCCC1	x	u	-29%	x	x
O=C(Nc1ccc(Cl)cn1)c1ccccc1[N+](=O)[O-]	18µM*	u	u	17	u
Cc1ccc(NC(=O)c2ccc(-c3nn(C)c(=O)c4ccccc34)cc2)cc1	0%	u	21µM*	-8	0%
C[C@@H]1CN([C@H](C)CO)C(=O)CCCn2nncc2CO[C@@H]1CN(C)C(=O)Nc1ccc2c(c1)OCO2	-9%	-23%	-12%	25	-12%
COc1cccc(C(=O)Nc2ccc(Cl)c(-c3nc4ccccc4[nH]3)c2)c1	x	6.5µM*	u	x	x
CC(=O)Nc1ccc(C2NC(=O)CCC2[N+](=O)[O-])cc1 (centres undefined)	6%	4%	13%	13	7%
Cc1nc2c(OCc3ccc(F)c(F)c3)cccn2c1N(C)C(=O)CCC1CCCC1	18µM*	16µM*	u	-13	u
CCN(c1ccccc1)S(=O)(=O)c1ccc(N2CCN(c3ccc(O)cc3)CC2)nc1	-24%	15µM*	u	u	-7%
O=C(O)c1ccc(NS(=O)(=O)c2cc(C(=O)O)ccc2Br)cc1	6%	-18%	3%	-3	9%
O=c1cc2c(c(-c3ccccc3)n1Cc1ccccc1)[C@H](CCO)NC2	3%	4%	-10%	4	3%
CCOc1ccc(-n2c(SCC(=O)N3CCCC3)nc3c([nH]c4ccccc43)c2=O)cc1	x	-5%	-7%	x	x
COc1ccc(CN2CCN(Cc3ccc(Br)cc3)CC2)c(OC)c1OC	-14%	16µM*	u	-5	-15%
Cc1cc(NC(=O)COC(=O)c2ccc(S(=O)(=O)N3CCCC3)cc2)no1	6%	20%	10%	4	5%
CCC(CC)c1nc(C#N)c(NC(C)c2ccccc2)o1 (centres undefined)	6%	-22%	-19%	7	8%
CCN1CCCC1CNC(=O)c1cnn(-c2nccc(-c3ccc(C)o3)n2)c1C1CC1 (centres undefined)	x	-4%	1%	x	x
SMILES	HT1080 IDH1KD tx	TDP1 cell noCPT	TDP1 cell CPT	IL1B secr inh	HT1080-NT tox
COc1ccc(Cn2c(SCc3ccc(C(=O)NCc4cccs4)cc3)nc3ccncc32)cc1	x	u	18µM*	x	x
CCCCCCCCCCCCC[N+](C)(C)Cc1ccccc1	x	0.58µM*	0.65µM*	x	x
CN(C)c1ccc(/C=C/c2cc(=O)[nH]c3ccccc23)cc1	x	-29%	-30%	x	x
Cc1ccc(-c2nnc3n2N=C(c2ccccc2Br)CS3)cc1	u	8.2µM*	12µM*	-7	u
O=C(CCc1ccccc1)N1CCN(c2ccc([N+](=O)[O-])cc2)CC1	-11%	23µM*	u	-13	0%
CCOC(=O)c1ccc(S(=O)(=O)N2CCN(C(=O)C3CSC4(C)CCC(=O)N34)CC2)cc1 (centres undefined)	-8%	u	-28%	-16	-1%
COc1cc(C(=O)N2CCN(c3ccccn3)CC2)cc(OC)c1OC	1%	-10%	-21%	55	7%
COC(=O)CCCC1=CC2=C(c3ccccc3)C(=O)C(C)(OC(=O)C3CCCC3)C(=O)C2=CN1C(CO)CO (centres undefined)	-1%	-12%	u	36	2%
COc1ccc(S(=O)(=O)n2cnc3ccccc32)cc1	26%	-11%	-13%	9	21%
NC(=O)CNc1n[nH]c(=S)[nH]c1=O	24%	-17%	4%	-2	13%
CCCc1cc2c(=O)c(-c3cscn3)c(C(=O)OCC)oc2cc1O	11%	3%	-4%	19	u
COc1ccc(-c2cc(=O)oc3cc(OC(C)C(=O)NCc4ccccn4)ccc23)cc1 (centres undefined)	-6%	u	21µM*	-12	-1%
O=C(OCc1ccccc1)N1CCC2CC1c1cc(/C=C/CCCSc3ncccn3)ccc12 (centres undefined)	-5%	23µM*	u	17	-12%
OCc1ccccc1-c1cnc2cccnn12	u	-10%	-1%	23	u
CCNc1ncc2nc(-c3ccc(F)cc3)c(=O)n(C[C@H]3CCCO3)c2n1	x	1%	-2%	x	x
CC(C)(C)CC(C)(C)Nc1c(-c2ccc(O)cc2)nc2cnccn12	u	26µM*	18µM*	-15	u
Cc1nc(CN2CCN(Cc3nc(C(c4ccccc4)c4ccccc4)no3)CC2)cs1	3%	10µM*	7.3µM*	-8	-14%
CC(=O)NCCNc1nc(-c2ccccc2CN(C)C)nc2ccccc12	x	4%	13%	x	x
CCOc1ccccc1NC(=O)CCS(=O)(=O)c1ccc2c(c1)CCN2C(C)=O	4%	-19%	u	13	0%
COc1ccc(CNc2nc(-c3ccccc3OC)nc3ccccc23)c(OC)c1	x	9.2µM*	23µM*	x	x
